# Many of the other results were omitted from the sample, so the strongest signals are more common in it than they were.
# What was measured:
# Test in all cases: glycan array binding signal (z-score within array); higher = stronger binding
# Settings in all cases: glycan notation: IUPAC condensed, linker removed
# Fuc(a1-2)Gal = target: Fuc(a1-2)Gal
# Procedure, shortened: (§1)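 Glycan array data came from 3228 arrays in the Consortium for Functional Glycomics database, and only arrays with an available protein sequence were kept. Glycan names were put into IUPAC-condensed notation, and columns mapping to the same glycan were averaged. The binding signal is a within-array Z-score, averaged across arrays of one protein sequence run at different concentrations or buffers and across linkers. A negative Z-score can be read as non-binding.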
# Fuc(a1-2)Gal(b1-4)Glc6S = target: Fuc(a1-2)Gal(b1-4)Glc6S
# Procedure, shortened: as §1
# [1] = target: Fuc(a1-2)Gal(b1-4)GlcNAc(b1-2)Man(a1-3)[Fuc(a1-2)Gal(b1-4)GlcNAc(b1-2)Man(a1-6)]Man(b1-4)GlcNAc(b1-4)[Fuc(a1-6)]GlcNAc
# Procedure, shortened: as §1
# [2] = target: Fuc(a1-2)Gal(b1-4)GlcNAc(b1-3)GalNAc
# Procedure, shortened: as §1
# [3] = target: Fuc(a1-2)Gal(b1-4)[Fuc(a1-3)]GlcNAc(b1-3)GalNAc
# Procedure, shortened: as §1
# [4] = target: Fuc(a1-2)Gal(b1-4)[Fuc(a1-3)]GlcNAc(b1-3)[Neu5Ac(a2-6)Gal(b1-4)GlcNAc(b1-6)]Gal(b1-4)Glc
# Procedure, shortened: as §1
# [5] = target: Fuc(a1-2)[Gal(a1-3)]Gal(b1-4)GlcNAc(b1-6)GalNAc
# Procedure, shortened: as §1
# [6] = target: Fuc(a1-2)[Gal(a1-3)]Gal(b1-4)[Fuc(a1-3)]Glc
# Procedure, shortened: as §1
# [7] = target: Fuc(a1-2)[GalNAc(a1-3)]Gal
# Procedure, shortened: as §1
# [8] = target: Fuc(a1-3)[Gal(b1-4)]GlcNAc(b1-2)Man(a1-3)[Fuc(a1-3)[Gal(b1-4)]GlcNAc(b1-2)Man(a1-6)]Man(b1-4)GlcNAc(b1-4)GlcNAc
# Procedure, shortened: as §1
# [9] = target: Fuc(a1-3)[Gal(b1-4)]GlcNAc(b1-2)Man(a1-3)[Fuc(a1-3)[Gal(b1-4)]GlcNAc(b1-2)Man(a1-6)]Man(b1-4)GlcNAc(b1-4)[Fuc(a1-6)]GlcNAc
# Procedure, shortened: as §1
# [10] = target: Fuc(a1-3)[Gal3S(b1-4)]GlcNAc
# Procedure, shortened: as §1
# Fuc(a1-4)GlcNAc = target: Fuc(a1-4)GlcNAc
# Procedure, shortened: as §1
# Fuc(b1-3)GlcNAc = target: Fuc(b1-3)GlcNAc
# Procedure, shortened: as §1
# Gal(a1-3)Gal(b1-3)GlcNAc = target: Gal(a1-3)Gal(b1-3)GlcNAc
# Procedure, shortened: as §1
# [11] = target: Gal(a1-3)Gal(b1-3)GlcNAc(b1-3)GalNAc
# Procedure, shortened: as §1
# Gal(a1-3)Gal(b1-4)Glc = target: Gal(a1-3)Gal(b1-4)Glc
# Procedure, shortened: as §1
# Gal(a1-3)Gal(b1-4)GlcNAc = target: Gal(a1-3)Gal(b1-4)GlcNAc
# Procedure, shortened: as §1
# [12] = target: Gal(a1-3)Gal(b1-4)GlcNAc(b1-3)GalNAc
# Procedure, shortened: as §1
# Gal(a1-4)Gal(b1-4)GlcNAc = target: Gal(a1-4)Gal(b1-4)GlcNAc
# Procedure, shortened: as §1
# [13] = target: Gal(b1-3)GlcNAc(b1-3)Gal(b1-4)GlcNAc(b1-3)Gal(b1-4)GlcNAc(b1-2)[Gal(b1-3)GlcNAc(b1-3)Gal(b1-4)GlcNAc(b1-3)Gal(b1-4)GlcNAc(b1-6)]Man(a1-6)[Gal(b1-3)GlcNAc(b1-3)Gal(b1-4)GlcNAc(b1-3)Gal(b1-4)GlcNAc(b1-2)Man(a1-3)]Man(b1-4)GlcNAc(b1-4)[Fuc(a1-6)]GlcNAc
# Procedure, shortened: as §1
# [14] = target: Gal(b1-3)GlcNAc(b1-3)GalNAc
# Procedure, shortened: as §1
# [15] = target: Gal(b1-3)[Fuc(a1-4)]GlcNAc(b1-2)Man(a1-3)[Gal(b1-3)[Fuc(a1-4)]GlcNAc(b1-2)Man(a1-6)]Man(b1-4)GlcNAc(b1-4)[Fuc(a1-6)]GlcNAc
# Procedure, shortened: as §1
# [16] = target: Gal(b1-3)[Fuc(a1-4)]GlcNAc(b1-3)Gal(b1-3)[Fuc(a1-4)]GlcNAc
# Procedure, shortened: as §1
# Gal(b1-4)Glc = target: Gal(b1-4)Glc
# Procedure, shortened: as §1
# [17] = target: Gal(b1-4)GlcNAc(b1-3)Gal(b1-4)GlcNAc(b1-3)Gal(b1-4)GlcNAc
# Procedure, shortened: as §1
# [18] = target: Gal(b1-4)GlcNAc(b1-3)Gal(b1-4)GlcNAc(b1-3)Gal(b1-4)GlcNAc(b1-2)[Gal(b1-4)GlcNAc(b1-3)Gal(b1-4)GlcNAc(b1-3)Gal(b1-4)GlcNAc(b1-6)]Man(a1-6)[Gal(b1-4)GlcNAc(b1-3)Gal(b1-4)GlcNAc(b1-3)Gal(b1-4)GlcNAc(b1-2)Man(a1-3)]Man(b1-4)GlcNAc(b1-4)[Fuc(a1-6)]GlcNAc
# Procedure, shortened: as §1
# [19] = target: Gal(b1-4)GlcNAc(b1-3)Gal(b1-4)GlcNAc(b1-3)Gal(b1-4)GlcNAc(b1-3)Gal(b1-4)GlcNAc(b1-3)Gal(b1-4)GlcNAc(b1-2)Man(a1-3)[Gal(b1-4)GlcNAc(b1-3)Gal(b1-4)GlcNAc(b1-3)Gal(b1-4)GlcNAc(b1-3)Gal(b1-4)GlcNAc(b1-3)Gal(b1-4)GlcNAc(b1-2)Man(a1-6)]Man(b1-4)GlcNAc(b1-4)[Fuc(a1-6)]GlcNAc
# Procedure, shortened: as §1
# [20] = target: Gal(b1-4)GlcNAc(b1-3)Gal(b1-4)GlcNAc(b1-3)GalNAc
# Procedure, shortened: as §1
# [21] = target: Gal(b1-4)GlcNAc(b1-3)Gal(b1-4)GlcNAc(b1-3)[Gal(b1-4)GlcNAc(b1-3)Gal(b1-4)GlcNAc(b1-6)]GalNAc
# Procedure, shortened: as §1
binder,measurement,setting,value
SP16664D-bth-476-27-476 (Bacteroides thetaiotaomicron) (protein) DDLEVGKNIDESAYSGIYENNAYLRDGKSNLVSKVVELHGETYATTVKMGLSKTPNTATSAKVKIDAAYLETYNKAHNTDFALYPQDLVTFANEGILTVNANTKSAEVEMTIRAGEGLQEDKTYAIPVAISDQSSDITIKDEDAKHCIYLVKDMRNAGDAYKGEGVMQGYLFFEVNDVNPLNTLSFQLENGKLLWDVVVLFAANINYDAEAGRPRVQCNPNVQYLLDNNETLLQPLRRRGVKVLLGLLGNHDITGLAQLSEQGAKDFAREVAQYCKAYNLDGVNYDDEYSNSPDLSNPSLTNPSTAAAARLCYETKQAMPDKLVTVFDWGQMYGVATVDGVDAKEWIDIVVANYGSAAYPIGQMTKKQCSGISMEFNLGGGGSLSASKAQSMIDGGYGWFMGFAPSPAKYGSVFSRLQGGGEVLYGSNVAAPTIFYKKNDPTPYKYPDDL,glycan array binding signal (z-score),Fuc(a1-2)Gal,-0.249
same,glycan array binding signal (z-score),Fuc(a1-2)Gal(b1-4)Glc6S,0.006
same,glycan array binding signal (z-score),[1],0.161
same,glycan array binding signal (z-score),[2],-0.244
same,glycan array binding signal (z-score),[3],0.134
same,glycan array binding signal (z-score),[4],-0.167
same,glycan array binding signal (z-score),[5],0.007
same,glycan array binding signal (z-score),[6],-0.184
same,glycan array binding signal (z-score),[7],-0.152
same,glycan array binding signal (z-score),[8],0.013
same,glycan array binding signal (z-score),[9],3.02
same,glycan array binding signal (z-score),[10],-0.196
same,glycan array binding signal (z-score),Fuc(a1-4)GlcNAc,5.19
same,glycan array binding signal (z-score),Fuc(b1-3)GlcNAc,-0.141
same,glycan array binding signal (z-score),Gal(a1-3)Gal(b1-3)GlcNAc,0.314
same,glycan array binding signal (z-score),[11],-0.337
same,glycan array binding signal (z-score),Gal(a1-3)Gal(b1-4)Glc,-0.117
same,glycan array binding signal (z-score),Gal(a1-3)Gal(b1-4)GlcNAc,-0.212
same,glycan array binding signal (z-score),[12],-0.12
same,glycan array binding signal (z-score),Gal(a1-4)Gal(b1-4)GlcNAc,-0.17
same,glycan array binding signal (z-score),[13],0.144
same,glycan array binding signal (z-score),[14],0.061
same,glycan array binding signal (z-score),[15],0.054
same,glycan array binding signal (z-score),[16],1.49
same,glycan array binding signal (z-score),Gal(b1-4)Glc,-0.258
same,glycan array binding signal (z-score),[17],0.004
same,glycan array binding signal (z-score),[18],1.01
same,glycan array binding signal (z-score),[19],20
same,glycan array binding signal (z-score),[20],-0.091
same,glycan array binding signal (z-score),[21],-0.045

# Source: the supplement of paper PMC8728848
